# Compound activity (PubChem BioAssay)
# Tau fibril FP: blocks human tau fibril formation measured by polarization. K18 P301L tau heparin fibrillization, Alexa594 FP, 6 h. Potency, µM (highest dose often 57.7 µM), actives largely listed as inhibitors. 0.39% of 280,000 active. AID 1468; further: nearly all actives have a fitted effect of over 55% in size
# Target sequence (P10636 561-689 P618L limits assumed): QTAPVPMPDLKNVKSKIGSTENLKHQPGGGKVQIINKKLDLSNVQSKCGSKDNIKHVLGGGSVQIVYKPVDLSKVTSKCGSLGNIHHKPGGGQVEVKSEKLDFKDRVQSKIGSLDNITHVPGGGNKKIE
#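 Heparin (20 uM) drove fibril formation of recombinant tau K18 P301L, 15 uM unlabeled with 0.24 uM Alexa 594 label, for 6 hr at 37 C in 100 mM sodium acetate pH 7. Fluorescence polarization (555/632 nm) read 1 hr after 30 uM ThT.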
# Tau fluor counter: counter-screen for tau fibril formation inhibitors; tau K18 P301L Alexa594 fluorescence, heparin fibrillization; Potency, µM (titrated, usually from 57.7 µM); 0.93% of 280,000 active; AID 1463; further: nearly all actives have a fitted effect of over 55% in size
#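 Human K18 P301L tau (15 uM unlabeled plus 0.24 uM Alexa 594-labeled, final) in 100 mM sodium acetate pH 7 was mixed with compound and 20 uM heparin and incubated 6 hr at 37 C.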
# Sfp PPTase inh: Sfp phosphopantetheinyl transferase inhibition; Q9F4F7; Potency, µM, actives largely listed as inhibitors; Biochemical Sfp PPTase activity, qHTS; 3.5% of 310,000 active;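 further: the enzyme is Sfp with the accession as filed and its product quenches rhodamine fluorescence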
#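 Compounds were incubated with enzyme (final 15 nM) for 15 min at room temperature before substrate addition started the reaction. Fluorescence at 525 nm excitation, 598 nm emission was recorded immediately and after 30 minutes.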
# Tau fibril ThT: blocks human tau fibril formation measured by thioflavin T; P10636; recombinant tau K18 P301L (four-repeat tau fragment), heparin-induced fibrillization, ThT fluorescence; Potency, µM (top dose mostly 57.4 µM), actives largely listed as inhibitors; 2.1% of 270,000 active; AID 1460; further: nearly all actives have a fitted effect of over 55% in size
#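 Heparin-induced fibrillization of the P301L-mutant K18 repeat-domain fragment of human tau was followed by ThT binding in quantitative high-throughput format.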
# Coupling enz: coupling enzyme interference in Giardia aldolase counter-screen; coupling enzyme system counterscreen, AmpLite Red fluorescence; activity change, negative = inhibition, % at 58.2 µM, hits read low; 0.67% of 290,000 active; AID 2472; in the data active means activity change below about -30%
#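 Counterscreen of the coupled detection system alone, without aldolase: glyceraldehyde-3-phosphate coupling enzymes plus AmpLite Red readout. Compounds at 57.5 uM final, 10 min RT preincubation, 20 min RT reaction, fluorescence 525/598 nm.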
# G9a block: blocks human histone lysine methyltransferase G9a; Q96KQ7; G9a H3K9 monomethylation, AlphaScreen, 2 h; Potency, µM (titrated, usually from 102 µM), most hits filed as inhibitors; 8.8% of 350,000 active; further: nearly all actives have a fitted effect of over 75% in size
# Target sequence (Q96KQ7 913-1193 limits assumed): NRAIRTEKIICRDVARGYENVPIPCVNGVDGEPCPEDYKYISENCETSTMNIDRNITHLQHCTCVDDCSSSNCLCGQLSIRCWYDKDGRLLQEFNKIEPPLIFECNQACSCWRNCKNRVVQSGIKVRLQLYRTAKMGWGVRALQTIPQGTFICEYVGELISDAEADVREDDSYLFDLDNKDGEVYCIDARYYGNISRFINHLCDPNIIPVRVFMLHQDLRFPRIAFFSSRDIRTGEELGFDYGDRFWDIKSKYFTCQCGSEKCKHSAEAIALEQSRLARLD
#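 Readings reflect AlphaScreen signal from monomethyl-H3K9 antibody detection. HMT at 20 nM; substrate b-H3K9 500 nM; cofactor SAM 20 uM; 2 h RT reaction; compounds tested as titrations in qHTS with 15 min preincubation.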
# Hits are given with their value; . = inactive; ? = inconclusive; / = no result shown; [ ] = dose if it differs, or a comment. Shown are actives, neighbours in structure and some others; about 11% of the full set was active somewhere. Unless noted, the call rests on the fitted dose curve; in most records, active means well fitted curve in the direction sought with a large enough effect; inconclusive means small, poorly fitted or top-dose-only effect, or another doubt; inactive means no such curve, though single readings can be large; an effect the other way counts as inactive or inconclusive.
SMILES,Tau fibril FP,Tau fluor counter,Sfp PPTase inh,Tau fibril ThT,Coupling enz,G9a block
CNC(=S)N1N=C(c2ccc(C)cc2)CC1c1ccc(OC)cc1 (centres undefined),.,.,.,.,.,.[0.501 µM]
C(=C1/CCCC2=C1Nc1ncnn1C2c1ccccc1)/c1ccccc1 (centres undefined),.,.,50µM,.,/,45µM
Cc1ccc(NC(=O)CN(C)C(=O)CNC(=O)c2sc3ccccc3c2Cl)cc1,/,/,/,/,/,.
O=C(O)c1cnn2c(-c3ccccc3)ccnc12,/,/,?,/,.,35µM
CC(C)=C1C2CCC1C1C(=O)N(c3ccc4c(c3)OCO4)C(=O)C21 (centres undefined),.,.,.,.,.,.
CN=c1scc(C)n1/N=C/c1ccc(O)cc1O,.,?,.,16µM,.,.
O=C(CCC(=O)N1CC2CCCN2c2ccccc21)NCc1cccc(Cl)c1 (centres undefined),.,?,/,?,/,?
COc1cc(/C=N/NC(=O)c2ccc(F)cc2)ccc1OC(=O)c1ccco1,.,.,.,.,.,.
CCCC(C)C(=O)OCC(=O)Nc1ccc(Br)cc1 (centres undefined),.,.,.,.,.,31.6µM
COc1ccc2c(Sc3ccc(Cl)cc3)c(C(=O)NCCCN3CCCCC3)[nH]c2c1,.,.,/,.,/,.
CC(=O)Oc1ccc2c(=O)c(/C=N/c3cc(=O)[nH]c(=S)[nH]3)coc2c1,.,.,.,?,.,35.5µM
COc1cc(C(=O)CSc2nncn2C)cc(OC)c1OC,.,.,?,.,.,39.8µM
O=C(CSc1nnc(-c2cccnc2)o1)c1cc2ccccc2oc1=O,.,.,?,?,.,?
CCn1c(-c2ccc(C(C)(C)C)cc2)n[nH]c1=S,.,.,.,.,.,0.562µM
Cc1ccc(C)c(/C=C/C(=O)c2ccccc(=O)c2O)c1,?,?,?,22µM,.,45µM
COc1ccc(C(=O)CSc2ccc(-c3ccco3)nn2)cc1,.,.,16µM,?,.,22µM
COc1ccc(Cc2nnc(NC(=O)C3CCN(C(=O)c4ccco4)CC3)s2)cc1,/,/,.,/,.,79µM
Cc1cccc(N2C(S)=C(C#N)C(=O)NC2c2ccco2)c1 (centres undefined),.,.,.,.,.,/
CSc1nsc(SC)c1C(=O)Nc1ccc(C)cc1,.,.,.,.,/,25µM
Nc1nnc(SC2CC(=O)N(c3ccccc3)C2=O)s1 (centres undefined),.,.,79µM,?,.,8.9µM
CC(C)CC(C(=O)NCCc1ccccc1)N1Cc2ccccc2C1=O (centres undefined),.,.,/,.,/,.
COc1ccc(N2CCN(CC(=O)c3ccc(Cl)cc3)CC2)cc1,/,/,.,/,.,22µM
CCOc1ccc(NS(=O)(=O)c2ccc3[nH]cc(C(=O)N(C)C4CCCCC4)c(=O)c3c2)cc1,.,.,/,.,/,?
CC1CN(c2snnc2C=C2C(=O)OC(C)(C)OC2=O)CC(C)O1 (centres undefined),.,.,50µM,?,.,?
NCC[C@H](O)C(=O)N[C@@H]1C[C@H](N)[C@@H](O[C@H]2O[C@H](CN)CC[C@H]2N)[C@H](O)[C@H]1O[C@H]1O[C@H](CO)[C@@H](O)[C@H](N)[C@H]1O,/,/,.,/,/,.[12.7 µM]
SMILES,Tau fibril FP,Tau fluor counter,Sfp PPTase inh,Tau fibril ThT,Coupling enz,G9a block
Cc1cccc(C(C(=O)NC2CCCCC2)N(C(=O)c2csnn2)C2CC2)c1 (centres undefined),/,/,.,/,.,.
Oc1ccc(C(c2nnnn2C2CCCCC2)N2CCOCC2)cc1 (centres undefined),.,.,?,?,.,22µM
CC(C)CO/N=C1/C[C@@H](O)[C@@H](O)[C@@H]2[C@@H]3C(=O)N(Cc4ccc5c(c4)OCO5)C(=O)[C@H]3CC[C@H]12,.[11.6 µM],.[11.6 µM],.,.[11.5 µM],.,/
CC(=O)c1c(C(C)=O)c(C)n(C(c2ccccc2)c2ccccc2)c1C,.,.,.,.,.,32µM
CCOC(=O)c1c(Nc2nc(C)c(C(=O)NC)s2)sc(C)c1C,.,.,39.8µM,?,.,?
CC(=O)c1nc(N2C(=O)CC(Cc3cccc(C)c3)C2=O)sc1C (centres undefined),.,.,.,.,.,.
O=C(CSc1cn(CC(=O)N2CCOCC2)c2ccccc12)Nc1ccccc1F,.,.,/,.,/,.
Cc1ccc2c(c1)c1cccc3c1n2CCN3CCC(N)=O,?,?,.,11.2µM,.,?
CN(C)c1ccc(/C=N/n2c(-c3cccnc3)n[nH]c2=S)cc1,.,.,.,.,.,3.2µM
COc1ccc(/C=C2\CCn3c2nc2ccccc2c3=O)cc1OC,/,/,.,/,.,.
